In the supplement of paper PMC10849652:
Of roughly 7,900 targets only a part is listed; those with a hit were picked by preference. About 0.6% of all pairs of compound and target were hits.

The targets below were run with Cn1cncc1[C@@](N)(c1ccc(Cl)cc1)c1ccc2c(c1)c(-c1cccc(Cl)c1)cc(=O)n2C [tipifarnib] (assay: log2 fold change, soluble protein after heating vs DMSO (PISA); higher = thermal stabilisation; K562 cells, 10 uM, 30 min; active = over 0.2 and 3.5 SD of the protein, either way, in both replicates (recomputed)).
Method in brief: (§1)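 Thermal stability values are relative to control samples and come from duplicates. They are expressed as log2 fold changes. For measurement, K562 cells (2×10^6 cells/mL) received 10 μM compound for 30 min, and aliquots were heated for 3 min over 48°C-58°C, pooled, and extracted at 4°C in PBS with 0.5% NP-40. Soluble protein, the supernatant after 21,000xg for 90 min, was quantified by TMTpro 16plex LC-MS/MS with equalised channel sums.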

Chain of UniProt Q96BI3 (Q96BI3 whole entry, looked up): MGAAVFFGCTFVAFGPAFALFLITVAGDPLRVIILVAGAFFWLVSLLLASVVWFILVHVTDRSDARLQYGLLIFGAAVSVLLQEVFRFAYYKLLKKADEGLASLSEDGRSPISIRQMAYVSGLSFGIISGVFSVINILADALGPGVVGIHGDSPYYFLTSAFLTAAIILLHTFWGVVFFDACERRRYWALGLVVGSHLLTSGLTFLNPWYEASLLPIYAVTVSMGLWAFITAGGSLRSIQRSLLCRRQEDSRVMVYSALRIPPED
Chain of UniProt Q8N6T3 (Q8N6T3 whole entry, looked up): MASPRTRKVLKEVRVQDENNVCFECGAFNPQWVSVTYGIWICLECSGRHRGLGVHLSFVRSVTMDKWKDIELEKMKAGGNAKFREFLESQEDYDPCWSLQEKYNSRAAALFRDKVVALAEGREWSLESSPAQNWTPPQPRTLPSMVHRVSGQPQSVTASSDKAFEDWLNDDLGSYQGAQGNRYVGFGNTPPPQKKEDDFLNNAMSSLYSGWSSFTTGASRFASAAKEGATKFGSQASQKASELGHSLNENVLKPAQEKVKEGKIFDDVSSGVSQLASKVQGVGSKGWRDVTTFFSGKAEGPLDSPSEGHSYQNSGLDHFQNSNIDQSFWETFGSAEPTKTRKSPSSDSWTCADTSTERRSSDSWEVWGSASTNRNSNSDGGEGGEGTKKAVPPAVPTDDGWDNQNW
Chain of UniProt Q9NYF8 (Q9NYF8 whole entry, looked up): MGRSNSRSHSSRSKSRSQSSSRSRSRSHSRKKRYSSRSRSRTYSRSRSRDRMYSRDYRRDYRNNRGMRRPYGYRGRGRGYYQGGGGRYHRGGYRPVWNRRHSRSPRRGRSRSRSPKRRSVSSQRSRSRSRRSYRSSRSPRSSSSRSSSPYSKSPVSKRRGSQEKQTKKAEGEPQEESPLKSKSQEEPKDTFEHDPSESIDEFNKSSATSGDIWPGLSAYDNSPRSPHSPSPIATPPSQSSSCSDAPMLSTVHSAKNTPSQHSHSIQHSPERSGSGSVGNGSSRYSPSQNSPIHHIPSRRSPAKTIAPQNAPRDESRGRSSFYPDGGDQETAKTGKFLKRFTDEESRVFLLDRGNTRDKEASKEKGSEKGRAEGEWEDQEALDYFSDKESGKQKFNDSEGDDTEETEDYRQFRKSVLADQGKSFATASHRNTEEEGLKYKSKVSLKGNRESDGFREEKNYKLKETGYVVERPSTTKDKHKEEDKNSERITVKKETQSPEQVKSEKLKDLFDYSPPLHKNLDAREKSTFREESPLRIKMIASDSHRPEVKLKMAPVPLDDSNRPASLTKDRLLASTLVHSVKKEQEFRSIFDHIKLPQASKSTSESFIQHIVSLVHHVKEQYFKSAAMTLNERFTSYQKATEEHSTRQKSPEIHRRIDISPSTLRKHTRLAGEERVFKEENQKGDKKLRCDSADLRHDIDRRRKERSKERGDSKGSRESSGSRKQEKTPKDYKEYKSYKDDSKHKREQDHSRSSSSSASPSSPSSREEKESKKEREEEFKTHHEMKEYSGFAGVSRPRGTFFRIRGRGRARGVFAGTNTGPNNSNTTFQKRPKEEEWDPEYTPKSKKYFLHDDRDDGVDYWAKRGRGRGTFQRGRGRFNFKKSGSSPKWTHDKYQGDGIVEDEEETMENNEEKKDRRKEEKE
Chain of UniProt P17707 (P17707 whole entry, looked up): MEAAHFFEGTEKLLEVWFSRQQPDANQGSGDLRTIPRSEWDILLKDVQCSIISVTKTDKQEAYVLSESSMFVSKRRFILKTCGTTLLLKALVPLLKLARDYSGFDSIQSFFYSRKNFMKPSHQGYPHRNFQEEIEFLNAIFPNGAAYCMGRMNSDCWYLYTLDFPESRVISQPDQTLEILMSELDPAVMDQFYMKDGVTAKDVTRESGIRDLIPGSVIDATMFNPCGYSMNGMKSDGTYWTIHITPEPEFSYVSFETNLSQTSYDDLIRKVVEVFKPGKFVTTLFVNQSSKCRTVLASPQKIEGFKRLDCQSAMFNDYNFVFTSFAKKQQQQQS
Chain of UniProt Q00973 (Q00973 whole entry, looked up): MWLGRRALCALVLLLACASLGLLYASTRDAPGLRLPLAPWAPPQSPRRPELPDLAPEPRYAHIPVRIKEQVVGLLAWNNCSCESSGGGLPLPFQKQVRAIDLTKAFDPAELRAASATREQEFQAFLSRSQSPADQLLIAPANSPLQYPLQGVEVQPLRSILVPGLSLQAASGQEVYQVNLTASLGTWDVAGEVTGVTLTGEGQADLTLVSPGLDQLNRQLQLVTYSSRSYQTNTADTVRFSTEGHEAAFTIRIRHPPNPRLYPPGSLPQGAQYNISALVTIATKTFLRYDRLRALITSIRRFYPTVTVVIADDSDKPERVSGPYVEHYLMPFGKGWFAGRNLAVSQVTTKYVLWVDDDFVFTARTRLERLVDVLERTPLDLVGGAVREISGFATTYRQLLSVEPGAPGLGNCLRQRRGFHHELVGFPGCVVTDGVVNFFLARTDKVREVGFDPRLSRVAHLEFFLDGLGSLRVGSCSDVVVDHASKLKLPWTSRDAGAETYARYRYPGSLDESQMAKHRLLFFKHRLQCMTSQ
Chain of UniProt P42025 (P42025 whole entry, looked up): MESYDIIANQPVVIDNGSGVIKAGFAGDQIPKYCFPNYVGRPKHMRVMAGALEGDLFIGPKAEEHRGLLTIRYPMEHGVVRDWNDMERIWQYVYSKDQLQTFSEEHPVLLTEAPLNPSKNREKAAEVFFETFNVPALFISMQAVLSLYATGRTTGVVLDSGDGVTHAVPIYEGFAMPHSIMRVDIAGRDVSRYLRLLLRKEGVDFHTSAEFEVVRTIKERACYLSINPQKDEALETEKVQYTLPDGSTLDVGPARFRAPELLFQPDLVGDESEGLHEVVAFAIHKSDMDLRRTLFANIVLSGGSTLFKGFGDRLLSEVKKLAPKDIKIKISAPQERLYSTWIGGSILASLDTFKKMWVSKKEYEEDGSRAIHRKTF
Chain of UniProt Q9Y679 (Q9Y679 whole entry, looked up): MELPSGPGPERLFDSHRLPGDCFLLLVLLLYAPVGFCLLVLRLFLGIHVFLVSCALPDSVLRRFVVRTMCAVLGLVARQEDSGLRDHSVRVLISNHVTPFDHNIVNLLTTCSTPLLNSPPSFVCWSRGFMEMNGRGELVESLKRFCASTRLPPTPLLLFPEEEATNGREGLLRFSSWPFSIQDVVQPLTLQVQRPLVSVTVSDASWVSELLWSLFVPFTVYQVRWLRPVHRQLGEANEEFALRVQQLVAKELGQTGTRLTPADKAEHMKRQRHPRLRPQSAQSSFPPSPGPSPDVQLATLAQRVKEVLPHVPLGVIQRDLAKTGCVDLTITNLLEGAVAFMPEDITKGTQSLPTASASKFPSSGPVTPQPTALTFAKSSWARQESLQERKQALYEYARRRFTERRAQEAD
Chain of UniProt P02749 (P02749 whole entry, looked up): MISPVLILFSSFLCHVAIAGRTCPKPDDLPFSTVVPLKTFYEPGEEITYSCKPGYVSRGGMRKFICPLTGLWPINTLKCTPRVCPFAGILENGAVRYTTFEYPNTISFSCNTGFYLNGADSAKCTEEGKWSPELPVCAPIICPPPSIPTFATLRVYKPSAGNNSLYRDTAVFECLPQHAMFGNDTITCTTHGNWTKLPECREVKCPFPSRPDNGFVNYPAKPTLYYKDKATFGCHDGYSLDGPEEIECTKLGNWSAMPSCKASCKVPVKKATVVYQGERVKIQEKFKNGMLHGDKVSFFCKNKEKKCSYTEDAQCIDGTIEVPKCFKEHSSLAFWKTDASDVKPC
Chain of UniProt O00244 (O00244 whole entry, looked up): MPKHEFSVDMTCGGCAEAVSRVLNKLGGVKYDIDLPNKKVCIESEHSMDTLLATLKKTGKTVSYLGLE
Chain of UniProt P53367 (P53367 whole entry, looked up): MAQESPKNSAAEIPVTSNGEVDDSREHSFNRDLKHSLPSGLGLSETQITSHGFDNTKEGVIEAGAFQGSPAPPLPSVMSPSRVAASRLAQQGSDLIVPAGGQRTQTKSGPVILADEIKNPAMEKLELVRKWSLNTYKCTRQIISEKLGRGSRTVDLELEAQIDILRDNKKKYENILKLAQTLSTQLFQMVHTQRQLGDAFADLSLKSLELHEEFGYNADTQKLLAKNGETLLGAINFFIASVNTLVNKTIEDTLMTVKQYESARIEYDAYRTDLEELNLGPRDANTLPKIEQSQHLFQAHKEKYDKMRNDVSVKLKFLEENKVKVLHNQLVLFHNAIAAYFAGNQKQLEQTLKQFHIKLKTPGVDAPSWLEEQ
Chain of UniProt O00170 (O00170 whole entry, looked up): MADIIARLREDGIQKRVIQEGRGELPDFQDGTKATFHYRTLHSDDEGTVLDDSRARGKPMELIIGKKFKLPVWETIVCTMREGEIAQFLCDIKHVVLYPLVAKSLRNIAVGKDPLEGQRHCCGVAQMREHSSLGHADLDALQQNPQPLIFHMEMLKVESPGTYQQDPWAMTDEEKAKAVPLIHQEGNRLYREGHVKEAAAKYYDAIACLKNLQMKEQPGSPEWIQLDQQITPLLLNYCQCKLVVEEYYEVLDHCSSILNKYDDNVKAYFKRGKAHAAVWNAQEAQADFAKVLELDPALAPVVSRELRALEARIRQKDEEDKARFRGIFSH
Chain of UniProt P24666 (P24666 whole entry, looked up): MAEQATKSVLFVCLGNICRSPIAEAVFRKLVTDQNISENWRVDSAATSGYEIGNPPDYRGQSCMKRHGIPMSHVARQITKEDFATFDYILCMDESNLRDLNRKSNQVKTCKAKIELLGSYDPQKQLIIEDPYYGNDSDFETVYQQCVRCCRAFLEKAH
Chain of UniProt P18846 (P18846 whole entry, looked up): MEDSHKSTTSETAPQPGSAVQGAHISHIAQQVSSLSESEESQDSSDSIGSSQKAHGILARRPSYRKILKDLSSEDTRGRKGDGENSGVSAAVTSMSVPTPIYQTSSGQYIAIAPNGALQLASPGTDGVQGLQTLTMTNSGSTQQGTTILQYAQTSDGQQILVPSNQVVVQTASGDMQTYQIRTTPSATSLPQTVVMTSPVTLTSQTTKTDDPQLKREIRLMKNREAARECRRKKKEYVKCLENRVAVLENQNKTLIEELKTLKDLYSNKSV

| Target | log2 fold change |
| --- | --- |
| BCLAF1 (UniProt Q9NYF8) | -0.005 (inactive) |
| B4GALNT1 (UniProt Q00973) | 0.025 (inactive) |
| ARFGAP1 (UniProt Q8N6T3) | -0.036 (inactive) |
| ANK2 (UniProt Q01484) | 0.034 (inactive) |
| ACTR1B (UniProt P42025) | 0.077 (inactive) |
| AMD1 (UniProt P17707) | -0.022 (inactive) |
| APOH (UniProt P02749) | 0.085 (inactive) |
| APH1A (UniProt Q96BI3) | -0.06 (inactive) |
| AUP1 (UniProt Q9Y679) | -0.106 (inactive) |

These targets were tested with FC(F)(F)c1ccc(/C=C/c2nc(COc3ccc(CCCCn4ccnn4)cc3)co2)cc1 [mubritinib] in the same assay as above.
Method in brief: as §1

| Target | log2 fold change |
| --- | --- |
| BSCL2 isoform 4 (UniProt Q96G97) | 0.133 (inactive) |
| ARL3 (UniProt P36405) | 0.029 (inactive) |
| ABCA4 (UniProt P78363) | 0.154 (inactive) |
| ALG14 (UniProt Q96F25) | 0.003 (inactive) |
| AFDN isoform 5 (UniProt P55196) | 0.054 (inactive) |
| AP2M1 (UniProt Q96CW1) | -0.035 (inactive) |
| ASB6 (UniProt Q9NWX5) | 0.037 (inactive) |
| ATOX1 (UniProt O00244) | 0.004 (inactive) |
| ADPRH (UniProt P54922) | 0.015 (inactive) |
| ADAMTS5 (UniProt Q9UNA0) | 0.154 (inactive) |
| AASDH (UniProt Q4L235) | 0.144 (inactive) |
| ATP7B (UniProt P35670) | -0.079 (inactive) |
| ATRN (UniProt O75882) | -0.027 (inactive) |
| BRD3 (UniProt Q15059) | 0.047 (inactive) |
| ACP1 (UniProt P24666) | 0.035 (inactive) |
| ATXN3 isoform 1 (UniProt P54252) | 0.018 (inactive) |
| ARRDC1 (UniProt Q8N5I2) | -0.112 (inactive) |

| Target | log2 fold change |
| --- | --- |
| ACTBL2 (UniProt Q562R1) | -0.267 (inactive) |
| AIP (UniProt O00170) | 0.015 (inactive) |
| ARHGAP25 isoform 4 (UniProt P42331) | 0.266 (inactive) |
| ABHD11 (UniProt Q8NFV4) | -0.235 (inactive) |
| ATF1 (UniProt P18846) | 0.057 (inactive) |
| ARFIP1 isoform 2 (UniProt P53367) | -0.004 (inactive) |
| ACSL6 isoform 1 (UniProt Q9UKU0) | 0.015 (inactive) |
| ARGLU1 (UniProt Q9NWB6) | -0.057 (inactive) |
| BCLAF1 (UniProt Q9NYF8) | 0.031 (inactive) |
| B4GALNT1 (UniProt Q00973) | 0.015 (inactive) |
| ARFGAP1 (UniProt Q8N6T3) | -0.022 (inactive) |
| ANK2 (UniProt Q01484) | -0.141 (inactive) |
| ACTR1B (UniProt P42025) | -0.001 (inactive) |
| AMD1 (UniProt P17707) | 0.056 (inactive) |
| APOH (UniProt P02749) | -0.346 (inactive) |
| APH1A (UniProt Q96BI3) | 0.05 (inactive) |
| AUP1 (UniProt Q9Y679) | 0.033 (inactive) |
